The structures appear in SMILES notation. Inconclusive results are not listed. Where a call stands in place of a potency, no number is given. Active and inactive are the calls of the source. Calls follow the shape of the dose curve; as a rule, active = well fitted cell-killing curve with a large enough effect in the repeat runs; inconclusive = weak or mixed curves, or effect the other way; inactive = flat fitted curve, though single readings scatter.

Test [1] in a line: cAMP Responsive Elements (CRE) small molecule antagonists, cell-based qHTS assay: qHTS cell viability counter screen (AID 2060913). Also: nearly all actives have a fitted effect of over 40% in size. Also: potency is read from the fitted curve at half-maximal effect. The gist of the method: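 Cytotoxicity read in the same wells as the CRE-bla HEK293T antagonist assay: after 3 h compound with 0.25 uM NKH477 final and 2 h beta-lactamase substrate, CellTiter-Glo luminescence measured.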
The nature of test [2]: cAMP Responsive Elements (CRE) small molecule agonists, cell-based qHTS assay: qHTS cell viability counter screen (AID 2060914). Also: nearly all actives have a fitted effect of over 50% in size. In outline: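 Luminescence read-out (CellTiter-Glo, 30 min RT) of ATP-based viability in CRE-bla HEK 293T cells, run in the same wells as the β-lactamase reporter assay after 3 h compound treatment at 37 °C.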
Background: qHTS replaces the single test concentration by a dilution series.

For the molecule `N=C1C=CC(=C(c2ccc(N)cc2)c2ccc(N)cc2)C=C1`, the Potency in test [1] was 50.8 µM (active). Besides, the Potency entry in test [2] is “inactive”.
As to `O=C(O)c1cccc(C(F)(F)F)c1`, the Potency entry in test [1] and in test [2] was “inactive” in each case.
For `CCCCCC(C)N` (stereo not drawn), the Potency entry in test [1] and in test [2] was “inactive” throughout.
As to `Cc1c(Nc2ncccc2C(=O)O)cccc1C(F)(F)F`, the Potency entry in test [1] and in test [2] was “inactive” each time.
As for `CC(C)c1cccc(C(C)C)c1`, the Potency entry in test [1] and in test [2] was “inactive” throughout.
For `CN(C(=O)CCCOc1ccc2[nH]c(=O)ccc2c1)C1CCCCC1`, the Potency result in test [1] and in test [2] was “inactive” in each case.
For the molecule `CNC[C@H](O)[C@@H](O)[C@H](O)[C@H](O)CO`, the Potency result in test [1] and in test [2] was “inactive” throughout.
On to `CC(=O)Nc1ccc(CC(=O)O)cc1`, for which the Potency entry in test [1] and in test [2] was “inactive” throughout.
For the molecule `C/C=C(\C)C=O`, the Potency entry in test [1] and in test [2] was “inactive” each time.
For the molecule `CC1(C)S[C@@H]2[C@H](N=CN3CCCCCC3)C(=O)N2[C@H]1C(=O)O`, the Potency entry in test [1] and in test [2] was “inactive” throughout.
`CC(C)=CCC1=C(O)c2ccccc2C(=O)C1=O`: the Potency entry in test [1] and in test [2] was “inactive” each time.
Regarding `CC(C)OC(=O)c1cc2c(OCC(O)CNC(C)(C)C)cccc2[nH]1` (stereo not drawn), the Potency entry in test [1] and in test [2] was “inactive” in each case.
On to `C=C(C)C(=O)OCCCCCCCCCCCCC`, for which the Potency result in test [1] and in test [2] was “inactive” each time.
In the case of `Clc1cc(Cl)c(Cl)cc1Cl`, the Potency entry in test [1] and in test [2] was “inactive” throughout.
In the case of `O=C(O)c1cccc(C(=O)O)c1`, the Potency entry in test [1] and in test [2] was “inactive” throughout.
Consider `c1ccc(CNc2ncnc3nc[nH]c23)cc1`, for which the Potency entry in test [1] and in test [2] was “inactive” throughout.
With `Cc1ccc(O)c(O)c1`, the Potency entry in test [1] and in test [2] was “inactive” throughout.
As to `Nc1nc2ccccc2[nH]1`, the Potency result in test [1] and in test [2] was “inactive” in each case.
For the molecule `CCCCCCCCCCCCCC(=O)O`, the Potency result in test [1] and in test [2] was “inactive” each time.

The values above are taken from PubChem BioAssay (Tox21).
